GRP78 ERSR act = qHTS for Inducers of the Endoplasmic Reticulum Stress Response (ERSR) in Human Glioma: qHTS; U87-MG GRP78 promoter luciferase reporter, 16 h; Potency, µM, inactives show at the highest dose activation, most hits filed as activators; actives 0.02% (n = 420,000); note: potency is the fitted concentration of half-maximal effect; series mostly up to about 76 µM; % of control where 0% means no effect; nearly all actives have a fitted effect of over 35% in size
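Stably transfected U87-MG glioma cells carrying a GRP78-based luciferase sensor; 16 h compound incubation. Luminescence end-point read 10 min after Bright-Glo addition at room temperature.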
TRHR agonist-1 = qHTS for Small Molecule Agonists and Allosteric Enhancers of Human TRH Receptor: Primary Screen for Agonists; TRHR cells, calcium flux fluo-8, FDSS agonist mode; actives 0.18% (n = 360,000); AID 493084, 2011; Thyrotropin-releasing hormone receptor (Homo sapiens), P34981; activation, % at 2 µM; in the data active = activation above about 30%; note: 0% is about no effect
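Agonist-mode FDSS calcium read (Ex 480/Em 530, 1 s cycles) in 1536-well TRHR cells with fluo-8 dye, after 10-cycle baseline and 23 nL compound addition; TRH at EC20 (10 nM final) added afterwards for the enhancer phase.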
D1 PAM = Potentiators of Human D1 Dopamine Receptor: qHTS; actives 0.036% (n = 360,000); AID 504651, 2011; D(1A) dopamine receptor (Homo sapiens), P21728; HEK293 TREx D1 cells, calcium flux, dopamine EC20 potentiation; potentiation, % at 10 µM; in the data active = potentiation above about 30%; note: 0% is about no effect
Target sequence (P21728 whole entry, looked up): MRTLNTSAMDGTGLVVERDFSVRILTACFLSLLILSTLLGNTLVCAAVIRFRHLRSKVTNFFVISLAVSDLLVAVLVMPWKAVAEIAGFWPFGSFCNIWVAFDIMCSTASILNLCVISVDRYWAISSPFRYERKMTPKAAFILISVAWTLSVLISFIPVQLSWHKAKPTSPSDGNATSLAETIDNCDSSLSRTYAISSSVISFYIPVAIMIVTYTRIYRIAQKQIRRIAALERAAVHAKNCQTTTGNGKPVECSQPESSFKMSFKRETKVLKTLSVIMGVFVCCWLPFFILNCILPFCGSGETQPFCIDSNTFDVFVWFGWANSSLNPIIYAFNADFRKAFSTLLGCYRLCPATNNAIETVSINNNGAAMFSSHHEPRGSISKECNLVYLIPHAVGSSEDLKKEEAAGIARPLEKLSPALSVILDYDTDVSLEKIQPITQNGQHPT
D1 antagonist = Antagonist of Human D 1 Dopamine Receptor: qHTS. D(1A) dopamine receptor (Homo sapiens), P21728. HEK293 TREx D1 cells, calcium flux, dopamine EC80; stronger effect = lower value. activity change, negative = inhibition, % at 10 µM. actives 3.2% (n = 360,000). AID 504652, 2011; in the data active = activity change below about -30%; note: % is set by controls: 0 for no effect and ±100 for the full control effect
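Inducible Hek293 Trex D1 cells (tetracycline, overnight, 30 C). Calcium dye 30–90 min RT. Antagonist mode: EC80 dopamine added after 180 s compound read.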
TRHR enhancer-1 = qHTS for Small Molecule Agonists and Allosteric Enhancers of Human TRH Receptor: Primary Screen for Enhancers; Thyrotropin-releasing hormone receptor (Homo sapiens), P34981; TRHR cells, fluo-8 calcium fluorescence, EC20 TRH enhancement; enhancement, % at 2 µM; actives 0.66% (n = 360,000); AID 493056, 2011; in the data active = enhancement above about 30%; note: 0% is about no effect
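Enhancer read-out: after compound pinning and an initial kinetic agonist-mode read, an EC20 of TRH (10 nM final) was injected and fluo-8 calcium signal (Ex 480/Em 530) followed at 1 s/cycle for 100 cycles in TRHR-expressing cells.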
D1 agonist = Allosteric Agonists of the Human D1 Dopamine Receptor: qHTS; D(1A) dopamine receptor (Homo sapiens), P21728; HEK293 T-REx D1 cells, calcium flux, agonist mode; activation, % at 2 µM; actives 1% (n = 360,000); in the data active = activation above about 30%; note: 0% is about no effect
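Inducible HEK293 T-REx D1 cells, force-coupled to calcium signalling, were plated at 4000 cells/well with tetracycline and held overnight at 30 C. After no-wash calcium dye loading, compound-evoked calcium rise over 180 s flagged agonists.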
TRHR enhancer-2 = qHTS for Small Molecule Agonists and Allosteric Enhancers of Human TRH Receptor: Confirmation Screen for Enhancers | TRH receptor cell assay, enhancer confirmation qHTS | shares compounds with TRHR enhancer-1 | activity change, negative = inhibition, % at 46.1 µM | 970 tested, under 10 active;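 note: compound effect scored on response to added TRH at EC20 of 10 nM; 0% is about no effect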
TRHR agonist-2 = qHTS for Small Molecule Agonists and Allosteric Enhancers of Human TRH Receptor: Confirmation Screen for Agonists; shares compounds with TRHR enhancer-1; TRHR-expressing cells, agonist activation read-out; Potency, µM (titrated, usually from 46.1 µM), inactives show top-dose activation, actives largely listed as activators; actives 8% (n = 970); AID 493078, 2011; note: potency is the fitted concentration of half-maximal effect; 0% is about no effect; nearly all actives have a fitted effect of over 75% in size
An asterisk follows results filed as active; ? = inconclusive; · = no result shown. Most compounds without a hit are left out; they make up all but 4% or so of the library. Unless noted, calls come from the whole dose curve; as a rule, active = well fitted curve in the direction sought with a large enough effect; inconclusive = small, poorly fitted or top-dose-only effect, or another doubt; inactive = no such curve, though single readings can be large; an effect the other way counts as inactive or inconclusive.

SMILES	GRP78 ERSR act	TRHR agonist-1	D1 PAM	D1 antagonist	TRHR enhancer-1	D1 agonist	TRHR enhancer-2	TRHR agonist-2
Cc1ccc(CNC(=O)Nc2ccccc2)c(C)c1	3.6%	1.1	-2.0	-15.3	8.9	8.3	·	·
COc1ccccc1C(C)Nc1nc(-c2cccnc2)nc2ccccc12 (stereo not given)	-1.8%	-0.4	-1.3	8.8	15.1	0.9	·	·
S=C(NC1CCCCC1)N1CCN(c2ccccn2)CC1	-3.8%	0.2	-6.3	0.9	43.5*	0.3	12.1	-0.7%
O=C(Nc1ccccc1C(=O)O)c1cc(S(=O)(=O)N2CCOCC2)c(Br)s1	0.9%	-0.6	6.5	10.0	44.7*	6.9	4.1	-0.5%
CCCCc1nc2cc(C(=O)N3CCNC(=O)C3CC(=O)OC)ccc2o1 (stereo not given)	-2.9%	0.0	-2.0	16.7	89.1*	0.2	0.1	-0.7%
NS(=O)(=O)c1ccc(C(=O)Nc2ccc(-c3nc4cccnc4s3)cc2)cc1	4.2%	0.6	8.5	12.9	44.2*	0.7	-8.6	0.9%
Nc1c(S(=O)(=O)c2ccccc2)c2nc3ccccc3nc2n1Cc1ccco1	-0.2%	28.1	-5.8	-21.2	2.3	29.7	-1.0	?
Cc1cccc(CNC(=O)c2cnn(-c3ncc(C)c(-c4cccs4)n3)c2C2CC2)n1	-2.5%	·	·	·	·	·	·	·
COc1ccc(C)cc1NC(=O)C(NS(=O)(=O)c1cccc2nsnc12)c1ccccc1 (stereo not given)	-3.2%	0.0	1.8	-8.5	-4.1	1.6	·	·
CCC1(C2CCN(Cc3cc4ccccc4o3)CC2)NC(=O)N(CC2COc3ccccc3O2)C1=O (stereo not given)	-2.5%	·	·	·	·	·	·	·
CCCCCC1CC(=O)N(Cc2ccccc2)C(=O)N1 (stereo not given)	-6.1%	-0.7	-4.5	9.2	68.6*	0.5	-4.2	0.3%
COc1ccc(NS(=O)(=O)c2ccc(OC)c(NC(=O)CNC(=O)c3ccc(OC)cc3)c2)cc1	-5.5%	0.4	-7.5	-4.8	-3.7	2.2	·	·
Clc1ccc(CNc2ncnc3nc[nH]c23)cc1	2.4%	·	·	·	·	·	·	·
CCCN1CCN(CC(=O)Nc2nc3ccccc3s2)CC1	-0.2%	0.4	-0.9	4.3	-1.7	2.8	·	·
CCCC(=O)NCCCc1nc2ccccc2n1C(C)C	-5.8%	-0.1	-11.7	-24.4	46.7*	0.8	-1.5	1.3%
Cc1nn(CCCC(=O)Nc2ccccn2)c(C)c1[N+](=O)[O-]	-4.2%	0.0	-0.1	17.0	47.2*	2.2	-4.0	1.0%
O=C(NCc1ccc2c(c1)OCO2)c1cccc(S(=O)(=O)N2CCCCC2)c1	-5.8%	43.7*	-3.5	-15.6	-16.7	1.9	-8.8	1.9%
COc1ccccc1-n1nnnc1SCC(=O)Nc1ccccc1	-2.7%	0.4	-2.2	1.8	56.4*	5.9	-4.1	2.4%
O=C(CNC(=S)NC(=O)c1ccccc1Br)c1ccccc1	-1.0%	-1.4	4.1	0.9	-0.1	0.2	·	·
CCOC(=O)N1CCN(c2ccc(O)cc2)CC1	-2.5%	0.0	-1.5	1.9	1.0	3.8	·	·
Cc1ccc2c(CC(=O)OCC(=O)N(CC(C)C)c3c(N)n(Cc4ccccc4)c(=O)[nH]c3=O)coc2c1	-6.8%	0.4	-3.0	-16.5	49.2*	4.0	-0.4	?

Bioassay records deposited in PubChem BioAssay by National Center for Advancing Translational Sciences (NCATS).
